Several values for one entry are separate records, joined by “and”; a condition that tells them apart may be missing. Equal values may be shown once. Out of some 2,100 compounds screened, about 30 (1%) were called active. Only a sample is shown. A number with no mark means an inactive call.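 The calls were made as follows: active = compounds whose mean binding response over two repeats is below 75% of the DMSO control; inactive = the rest.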

Sequence of Desmoglein-3 (Homo sapiens) (P32926 whole entry, looked up): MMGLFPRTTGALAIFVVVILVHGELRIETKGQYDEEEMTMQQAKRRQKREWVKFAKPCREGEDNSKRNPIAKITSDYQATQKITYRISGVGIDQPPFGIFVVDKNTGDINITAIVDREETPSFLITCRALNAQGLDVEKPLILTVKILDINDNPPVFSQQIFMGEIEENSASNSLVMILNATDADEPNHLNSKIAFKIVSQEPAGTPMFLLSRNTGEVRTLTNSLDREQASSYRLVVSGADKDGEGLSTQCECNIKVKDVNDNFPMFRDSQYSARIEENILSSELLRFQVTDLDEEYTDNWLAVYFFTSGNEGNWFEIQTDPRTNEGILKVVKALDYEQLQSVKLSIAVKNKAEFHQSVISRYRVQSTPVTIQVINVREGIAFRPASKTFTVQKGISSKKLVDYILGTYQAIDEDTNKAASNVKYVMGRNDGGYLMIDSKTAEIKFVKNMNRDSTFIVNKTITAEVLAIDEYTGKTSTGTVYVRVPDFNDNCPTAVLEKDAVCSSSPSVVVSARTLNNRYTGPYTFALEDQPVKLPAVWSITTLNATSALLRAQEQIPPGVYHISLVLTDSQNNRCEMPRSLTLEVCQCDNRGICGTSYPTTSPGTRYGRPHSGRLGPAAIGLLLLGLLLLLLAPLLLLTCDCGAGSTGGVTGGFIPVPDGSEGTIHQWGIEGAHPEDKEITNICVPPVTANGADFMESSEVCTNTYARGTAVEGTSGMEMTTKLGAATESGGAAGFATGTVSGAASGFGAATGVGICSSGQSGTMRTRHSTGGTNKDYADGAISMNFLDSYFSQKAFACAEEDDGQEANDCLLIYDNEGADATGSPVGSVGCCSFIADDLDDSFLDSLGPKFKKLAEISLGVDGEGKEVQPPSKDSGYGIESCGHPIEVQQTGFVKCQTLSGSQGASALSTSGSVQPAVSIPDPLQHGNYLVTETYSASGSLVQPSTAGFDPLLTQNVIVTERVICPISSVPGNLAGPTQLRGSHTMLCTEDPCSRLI

This test addresses Desmoglein-3 (Homo sapiens) (UniProt P32926). Nature of the test: inhibitors of anti-DSG3 scFv binding to DSG3, confirmation, biochemical, cherry pick 1, bead-based, flow cytometry (AID 588466).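 Also: 100% = 2% DMSO vehicle and 0% = excess soluble DSG3 blocking control.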 Conditions: Protein G beads with DSG3, scFv-GFP binding, at 10 µM, stronger effect = lower value.
For `O=C(CSc1nnc(CNC(=O)c2ccc(F)cc2)o1)Nc1nccs1`, the binding response (% of DMSO) was 99.5%.

Consider `CC1CC(C)CN(c2ncc3c(n2)CC(c2ccccc2)CC3=O)C1` (configuration not stated), for which the binding response (% of DMSO) was 99%.

For the compound `CC(=O)c1ccc(NC(=O)Cn2cnc(S(=O)(=O)N3CCC(C)CC3)c2)cc1`, the binding response (% of DMSO) is 98.2%. Then `CCOC(=O)c1c(-c2ccccc2)c[nH]c1C`, with 97.4%; and `COc1ccc(OC)c(NC(=O)NCCc2cccc(Cl)c2)c1`, with 100%. Regarding `CC(=O)c1cc2c(cc1NC(=O)c1ccc(Cl)cc1)OCCO2`, the binding response (% of DMSO) was 87.5%. The result for `COc1ccc(Oc2nnc(-c3ccccc3)cc2C#N)cc1` reads 94.9%; that for `COc1ccc(CCN2C(=O)C(Oc3ccccc3C)C2c2ccc3c(c2)OCO3)cc1OC` (configuration not stated), 101%; that for `COc1ccc(-c2cc(NC(=O)c3cncn3-c3ccccc3)ccc2OC)cc1`, 107%. Take `CCCCSc1nnc(-c2ccc(NC(=O)CCc3ccccc3)cc2)n1C`: the binding response (% of DMSO) was 104%. As for `COC(=O)c1ccc(N(C(=O)CNC(=O)c2ccco2)C(C(=O)NCC2CCCO2)c2ccc(OC)c(OC)c2)cc1` (configuration not stated), the binding response (% of DMSO) is 104%. `COc1ccc(NC(=O)CN(C)Cc2cccs2)cc1Cl`: the binding response (% of DMSO) was 105%. Take `Nc1nc(SCc2nnc(SCC(=O)O)n2-c2ccccc2)nc2sc3c(c12)CCCC3`: the binding response (% of DMSO) was 106%. Then `Cc1ccc(NC(=O)Nc2ccc3c(c2)OCO3)nc1`, with 101%; and `O=C(CN1CCN(S(=O)(=O)c2ccccc2)CC1)Nc1cccc(C(F)(F)F)c1`, with 110%; and `COc1ccc(-c2csc(NC(=O)c3cc(C)on3)c2C#N)cc1OC`, with 97.8%. `CCOc1cccc(C(=O)Nc2ccc(N3CCN(S(C)(=O)=O)CC3)cc2)c1`: the binding response (% of DMSO) is 90.8%. On to `Cc1ccc([C@H]2C[C@H](n3cc(C4CC4)nn3)[C@@H](O)CN2Cc2cccs2)cc1`, for which the binding response (% of DMSO) was 119%. On to `COC(=O)c1ccc(NC(=O)COc2ccc3c(c2)OCO3)cc1`, for which the binding response (% of DMSO) is 102%. `CCN(CC)c1ccc(/C=N/N2C(=O)c3ccccc3C2=O)cc1`: the binding response (% of DMSO) was 102%.

In the case of `C=C(Br)CN1[C@@H](Cc2ccccc2)[C@H](O)[C@@]23C=C[C@@H](C[C@@H]2S1(=O)=O)O3`, the binding response (% of DMSO) was 101%. In the case of `CCSc1nnc(NC(=O)CSc2nnc(CNC(=O)c3ccc(OC)cc3)o2)s1`, the binding response (% of DMSO) is 102%. The result for `O=C(O)C1(Nc2ccc(Br)cc2)CCCC1` reads 98.6%; that for `O=C(Nc1ccc(NS(=O)(=O)c2ccccc2)cc1)c1ccc(Cl)cc1`, 49.9%; that for `COc1ccc(CNS(=O)(=O)c2cn(C)c(=O)n(C)c2=O)cc1`, 95%. The result for `S=C(NCCCN1CCOCC1)N1CCN(c2cccc(Cl)c2)CC1` reads 100%; that for `COc1ccc(-n2c(SCC(=O)O)nc3sc4c(c3c2=O)CCCC4)cc1`, 103%; that for `COc1ccc(NC(=O)NN2CCN(C)CC2)c(OC)c1`, 99.8%. Then `O=C(CNC(=O)c1ccc(Br)cc1)N=Nc1c(O)[nH]c2ccc([N+](=O)[O-])cc12`, with 100%.

Take `CC(=O)c1cccc(N(C(=O)CNC(=O)c2cccs2)C(C(=O)NCC2CCCO2)c2ccccc2)c1` (configuration not stated): the binding response (% of DMSO) is 102%.

Take `Cc1nc2scc(C)n2c(=O)c1S(=O)(=O)NCc1ccc(F)cc1`: the binding response (% of DMSO) is 107%.

Regarding `CN(c1ccc(C(=O)NC2CC3CCC2C3)cc1)S(C)(=O)=O` (configuration not stated), the binding response (% of DMSO) was 101%.

In the case of `O=c1c2nnn(Cc3ccc(Cl)cc3)c2ncn1Cc1ccc(F)cc1`, the binding response (% of DMSO) is 93.7%.

With `Cc1ccc(N2CCN(S(=O)(=O)c3nnc(NC(=O)c4ccccc4)s3)CC2)cc1`, the binding response (% of DMSO) was 98.7%. The result for `CCN(CC(=O)Nc1ccc(S(=O)(=O)N2CCCCC2)cc1)Cc1ccccc1` reads 98%. For `COc1ccc(CN(CCN(C)C)Cc2ccccc2)c(OC)c1`, the binding response (% of DMSO) was 101%. The result for `CCOc1ccc(/C(O)=C2/C(=O)C(=O)N(c3cc(C)on3)C2c2ccc(C(=O)OC)cc2)cc1` (configuration not stated) reads 98.1%. Then `Cc1ccc(NS(=O)(=O)c2ccc3c(c2)oc(=O)n3C)cc1F`, with 99.5%; and `COc1ccc(S(=O)(=O)N2CCCCCC2)cc1N`, with 100%; and `COc1ccc(-c2cn3c(C)c(C(=O)NC(C)C)sc3n2)cc1`, with 95.9%. The result for `COc1ccc(CC(=O)OCC(=O)NCc2ccc3c(c2)OCO3)cc1OC` reads 99.5%; that for `CN(Cc1cc2ccccc2[nH]c1=O)S(C)(=O)=O`, 100%. With `CCOc1cc(S(=O)(=O)Nc2ccc(Cl)cn2)ccc1F`, the binding response (% of DMSO) was 112%. For `CC(=O)Nc1ccc(S(=O)(=O)NCc2ccc3c(c2)cc(C)n3C)cc1`, the binding response (% of DMSO) is 99.3%. Then `Cc1ccc(Cn2cnc3c(nnn3Cc3ccc(Cl)cc3)c2=O)cc1`, with 90% and 97.5%.

On to `O=S(=O)(NCCOc1ccccc1F)c1ccc(Cl)cc1F`, for which the binding response (% of DMSO) was 102%. The result for `C=CCN1C2CCCC1CC(NC(=O)Nc1cccc(C(C)=O)c1)C2` (configuration not stated) reads 104%; that for `CCn1nc(C(=O)OCc2c(C)noc2C)c2ccccc2c1=O`, 104%.

On to `N#Cc1c(-c2ccc(F)cc2)cc(-c2ccccc2)nc1SCC(=O)NCC(=O)O`, for which the binding response (% of DMSO) was 99.8%. Then `CC(C)[C@H](NC(=O)N1c2ccccc2NC(=O)[C@@H]1C(C)C)C(=O)N[C@@H](Cc1c[nH]c2ccccc12)C(=O)O`, with 105%; and `CCOC(=O)CSc1nnc(-c2ccccc2NC(=O)c2ccccc2)o1`, with 95%; and `O=C(c1cc(S(=O)(=O)N2CCOCC2)ccc1F)N1CCCc2ccccc21`, with 104%.

Take `COc1ccc(Cl)c(NC(=O)NCCN2CCN(c3ccccc3)CC2)c1`: the binding response (% of DMSO) was 67.9% (active). Then `CCOC(=O)C1=C(O)/C(=C/c2ccc(-c3ccccc3C(=O)O)o2)SC1=Nc1ccc(C)cc1`, with 108%; and `COc1cccc(C(=O)NCc2ccc3c(c2)cc(C)n3C)c1`, with 109%. Then `O=C1c2ccc(-c3ccc(F)cc3OCc3ccccc3)cc2S(=O)(=O)c2cccc(C(=O)N3CCN(c4ncc(Br)cn4)CC3)c21`, with 84.2%. Then `O=C1CSC(c2ccncc2)N1Cc1ccco1` (configuration not stated), with 106%; and `Cc1c(C(=O)N2CCN(c3ccc(F)cc3)CC2)sc2nc(-c3ccccc3)cn12`, with 101%. With `COc1ccc(C(=O)NCc2nnc(SCC(=O)N3CCc4ccccc43)n2C2CCCCC2)cc1`, the binding response (% of DMSO) is 91%. Then `CN(C)c1nc(N)ncc1-c1ccc(Oc2ccccc2)cc1`, with 83.8%; and `CN(C)S(=O)(=O)c1cccc(NC(=O)COC(=O)c2cc3ccccc3oc2=O)c1`, with 90.6%. Then `COc1cccc(C(=O)Nc2cc(-c3cn4cccnc4n3)ccc2C)c1`, with 102%; and `COc1ccc(S(=O)(=O)N2CCCCCC2)cc1NC(=O)CCNC(=O)c1ccc(Cl)cc1`, with 107%.

As to `CCN(CC)CC(=O)NN=C(c1ccccc1)c1ccccc1`, the binding response (% of DMSO) is 100%. The result for `O=C(O)c1ccc(-c2ccc(/C=C3\NC(=O)N(Cc4ccc(Cl)cc4)C3=O)o2)cc1Cl` reads 103%. Regarding `CCOC(=O)N1CCC(NC(=O)c2cc3c(-c4ccc(Cl)cc4)nn(C)c3s2)CC1`, the binding response (% of DMSO) is 95.6%. Then `O=C(CSc1n[nH]c(-c2ccco2)n1)Nc1ccccc1Cl`, with 101%. The result for `O=C(Oc1cccc(C(=S)N2CCOCC2)c1)c1ccccc1` reads 94.4%. The result for `O=C(Nc1cccc(NC(=O)c2ccc(Cl)cc2)n1)c1ccc(Cl)cc1` reads 100%.

With `CC(C)c1ccccc1NS(=O)(=O)N(C)C`, the binding response (% of DMSO) is 99.3%. The result for `Cc1ccccc1NC(=O)Nc1nc2ccc(S(C)(=O)=O)cc2s1` reads 89.9%; that for `Clc1ccc(-[n+]2c(-c3cccc(Br)c3)[nH]c3nc4ccccc4nc32)cc1`, 90.4%.

With `O=C(NCCCN1CCOCC1)c1cc2nc(-c3ccco3)cc(C(F)(F)F)n2n1`, the binding response (% of DMSO) was 101%.

For the compound `COc1cccc(C(=O)NCCn2ccc3ccccc32)c1`, the binding response (% of DMSO) was 112%. On to `Cc1ccc(NS(=O)(=O)c2c(C)[nH]c(C)c2C(=O)N2CCCCC2)c(Br)c1`, for which the binding response (% of DMSO) was 101%. As for `COc1ccc(NC(=O)CSc2nnc(Cc3ccc(C)cc3)c(=O)n2N)cc1`, the binding response (% of DMSO) is 92.4%.

For the compound `CC(C)Oc1ccc(C(=O)Nc2ccc(NC(=O)c3ccco3)c(Cl)c2)cc1`, the binding response (% of DMSO) is 100%.

On to `CCc1nnc(NC(=O)CCN(c2ccc(C)cc2)S(=O)(=O)c2ccccc2)s1`, for which the binding response (% of DMSO) was 103%. The result for `Cc1nc(N)sc1-c1csc(Nc2ncccn2)n1` reads 95.9%; that for `CC(=O)c1ccc(OCC(O)CN2CC(C)OC(C)C2)cc1` (configuration not stated), 104%.

On to `COc1ccc(CCN2CC(C(=O)OCC(=O)NC(Cc3ccccc3)C(C)=O)CC2=O)cc1OC` (configuration not stated), for which the binding response (% of DMSO) was 102%. The result for `CCOC(=O)c1nn(-c2ccccc2)c(=O)c2c(NC(C)=O)scc12` reads 111%; that for `CC(C)CNC(=O)c1ccccc1NC(=O)CN(c1ccccc1)S(=O)(=O)N(C)C`, 102%. Then `COc1ccc(C(=O)COc2ccc3ccc(=O)oc3c2)c(OC)c1`, with 104%.

For `CCOC(=O)c1ccc(-c2nnc(-c3ccc(Cl)cc3Cl)o2)cc1`, the binding response (% of DMSO) is 100%. The result for `CCOC(=O)c1cccc(NC(=O)c2ccc3c(c2)C(=O)N(CC2CCCO2)C3=O)c1` (configuration not stated) reads 103%; that for `CCCCCC(=O)N1C[C@@H](O)[C@H](n2cc(-c3ccc(F)cc3)nn2)C[C@@H]1c1ccc(OC)cc1`, 99.7%.

Values taken from PubChem BioAssay AID588466 (NMMLSC, 2011).
